# HepG2 tox – HepG2 cytotoxicity, counter-screen for TGF-b inhibitors; Potency, µM (highest dose often 46.1 µM), without a hit: at the top dose activity change, negative = cytotoxicity, most hits filed as cytotoxic; 0.76% of 410,000 active; HepG2 CAGA-GFP viability, ATP luminescence, 18 h; note: potency is the fitted concentration of half-maximal effect
#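 CellTiter-Glo luminescence gave cytotoxicity after 18 hours at 37 degrees C. The cells were HepG2 CAGA-GFP in 1% FBS DMEM, stimulated with 500 pg/mL TGF-beta after compound addition. %Activity was normalised to no-cell wells (complete cell-killing) and DMSO (no toxicity), and curves were fitted and classified.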
# TGFb SMAD3 inh – blocks TGF-b signaling; HepG2 CAGA-GFP TGF-b/SMAD3 reporter, GFP fluorescence, 18 h; TGF-beta stimulated, 500 pg/mL final; Potency, µM (titrated, usually from 46.1 µM), for the others: at the highest dose activity, negative = inhibition, most hits filed as inhibitors; 1.2% of 410,000 active; note: potency is the fitted concentration of half-maximal effect; % is set by controls: 0 for no effect and ±100 for the full control effect; nearly all actives have a fitted effect of over 65% in size
#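 Using HEPG2 CAGA-GFP reporter cells at 1000 cells/well, we pinned test compounds, stimulated with recombinant TGF-beta (500 pg/mL final) and measured total well GFP after 18 h.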
# IL1B secr inh – blocks inflammasome-driven IL-1 beta release. THP-1 LPS/ATP IL-1B secretion, AlphaLISA, 16 h; stronger effect = lower value. activity change, % at 57.5 µM. 4.7% of 360,000 active; in the data active = activity change below about -50%; inconclusive = mostly about -30% to -49%; note: % is set by controls: 0 for no effect and ±100 for the full control effect
#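 THP-1 cells pretreated 1 hr with compounds (up to 57.5 uM final), then stimulated with LPS (250 ng/mL final) plus ATP (1.25 mM final); secreted IL-1B measured by AlphaLISA after 16 hr, decreased signal indicating inhibition.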
# DT40 TDP1 no CPT – qHTS for Inhibitors of human tyrosyl-DNA phosphodiesterase 1 (TDP1): qHTS in cells in absence of CPT. Potency, µM (highest dose often 46.2 µM), without a hit: top-dose activity change, negative = growth inhibition, hits mostly inhibitors. 15% of 420,000 active. DT40 Tdp1-/- hTDP1 cells, no CPT, ATP luminescence, 48 h; note: potency is the fitted concentration of half-maximal effect; % is set by controls: 0 for no effect and ±100 for the full control effect; nearly all actives have a fitted effect of over 55% in size
#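 A cellular qHTS used chicken DT40 cells lacking endogenous Tdp1 but carrying stably transfected human TDP1. Compounds were applied without camptothecin, and cell growth kinetics were judged by ATP-dependent luminescence after ≥48 hr.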
# TDP1 block – TDP1 (human) enzyme inhibition; recombinant TDP1, AlphaScreen DNA substrate cleavage; Potency, µM (series often up to 130 µM), for the others: top-dose activity change, negative = inhibition, most hits filed as inhibitors; 0.28% of 350,000 active; AID 485290; note: potency is the fitted concentration of half-maximal effect; % is set by controls: 0 for no effect and ±100 for the full control effect; nearly all actives have a fitted effect of over 40% in size
# Target sequence (Q9NUW8 whole entry, looked up): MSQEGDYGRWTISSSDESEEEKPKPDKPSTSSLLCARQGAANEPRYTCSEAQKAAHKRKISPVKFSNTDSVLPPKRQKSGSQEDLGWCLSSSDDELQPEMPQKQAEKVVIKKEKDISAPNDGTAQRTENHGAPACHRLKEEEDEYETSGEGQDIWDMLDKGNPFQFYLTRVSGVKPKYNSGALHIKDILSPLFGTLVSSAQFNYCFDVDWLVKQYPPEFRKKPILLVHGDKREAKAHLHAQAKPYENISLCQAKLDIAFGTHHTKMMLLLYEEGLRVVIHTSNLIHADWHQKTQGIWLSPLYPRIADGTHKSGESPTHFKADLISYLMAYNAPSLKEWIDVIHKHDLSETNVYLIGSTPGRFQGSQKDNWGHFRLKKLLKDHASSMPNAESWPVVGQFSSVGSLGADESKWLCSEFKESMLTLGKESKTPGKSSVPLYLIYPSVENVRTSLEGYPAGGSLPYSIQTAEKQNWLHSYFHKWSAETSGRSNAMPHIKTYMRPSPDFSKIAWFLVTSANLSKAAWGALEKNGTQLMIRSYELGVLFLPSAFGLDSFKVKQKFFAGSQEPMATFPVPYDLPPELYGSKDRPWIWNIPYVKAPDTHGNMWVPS
#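 Enzyme-compound mixtures sat 15 min at room temperature, followed by a 5 min reaction with 15 nM final substrate and 10 min with AlphaScreen beads. Recombinant human Tdp1 was used at 1 nM final.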
# DT40 TDP1 CPT – DT40-hTDP1 cell growth loss with CPT | chicken DT40 Tdp1-/-;hTDP1 cells + 20 nM CPT, ATP luminescence, 48 h | 12% of 420,000 active | Potency, µM (top dose mostly 46.2 µM), without a hit: at the top dose activity change, negative = growth inhibition, hits mostly inhibitors; note: potency is the fitted concentration of half-maximal effect; % is set by controls: 0 for no effect and ±100 for the full control effect; nearly all actives have a fitted effect of over 55% in size
#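 Cell growth measured by CellTiter-Glo luminescence after a minimum 48 h, 37 C compound exposure with 20 nM CPT in Tdp1-knockout DT40 cells stably expressing hTDP1, seeded 400/well; qHTS titration format.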
# The depositor's hits bear a star; ? = inconclusive; . = no result shown; [ ] = another dose, or the depositor's remark. Shown are actives, neighbours in structure and some others; about 18% of the full set was active somewhere. Unless noted, calls come from the whole dose curve; as a rule, active = well fitted curve in the direction sought with a large enough effect; inconclusive = small, poorly fitted or top-dose-only effect, or another doubt; inactive = no such curve, though single readings can be large; an effect the other way counts as inactive or inconclusive.
SMILES,HepG2 tox,TGFb SMAD3 inh,IL1B secr inh,DT40 TDP1 no CPT,TDP1 block,DT40 TDP1 CPT
CCN1C(Br)=CCc2ccccc21,0%,1%,.,-11%,.,6%
CCC1CCCCN1c1nc(-c2ccncc2)nc2ccccc12 (stereo not given),-40%,15%,-7,?,3%,29µM*
COc1ccc(/C=N/NC(=O)CCn2cnc(-c3ccccc3)c2-c2ccccc2)cc1OC,9%,?,16,6.5µM*,-3%,5.2µM*
CCOC(=O)c1[nH]c(C)c(C(=O)N2CCN(c3ccc(OC)cc3)CC2)c1C,-3%,6%,19,?,1%,-21%
Cc1ccc(NC(=O)c2ncn(CCCNCCCc3ccccc3)n2)cc1C,-47%,?,-28,21µM*,.,?
N#C/C(=C\c1ccco1)C(=O)NCc1ccccc1,-7%,-3%,0,-10%,4%,-4%
CCCN1C(=O)/C(=C\C=C2\N(CC)c3ccccc3C2(C)C)SC1=S,-12%,9%,6,13µM*,6%,16µM*
CC(=O)c1ccc(NC(=O)Cn2c3ncccc3c(=O)n2-c2ccc(C)cc2)cc1,-3%,?,.,16µM*,3%,16µM*
O=[N+]([O-])c1ccc(CSc2ccccn2)cc1,-7%,-15%,-14,-6%,.,0%
COC(=O)[C@@]1(Cc2ccc(F)cc2)[C@H]2c3cc(C(=O)N4CCCC4)n(CCCNc4ncc(C(F)(F)F)cc4Cl)c3C[C@H]2CN1C(=O)c1ccccc1,-6%,-36%,0,16µM*,13%,?
O=C(COC(=O)c1ccccc1Cl)NCCC1=CCCCC1,-5%,3%,1,?,3%,-5%
O=S(=O)(c1ccc(OC(F)(F)F)cc1)N1CCN(c2nc(-c3ccccc3)nc3ccccc23)CC1,29%,5%,.,-20%,1%,-17%
Cc1cc(C)nc(N2CCC(C(=O)NCc3ccccc3F)CC2)n1,6%,-1%,18,13%,-1%,2%
C=C(C)C1CC[C@]2(CO)CC[C@@]3(C)[C@H](CCC4[C@@]5(C)CCC(O)C(C)(C)C5CC[C@@]43C)C12 (stereo not given in full),.,.,.,-19%,3%[56.1 µM],-5%
COc1ccc(C2c3ccc(O)cc3Oc3ncn(CCN4CCOCC4)c(=N)c32)cc1OC (stereo not given),5%,2%,?,-12%,3%,-25%
CCOc1ccc(NC(=O)c2c(NC(=O)CNCCN3CCOCC3)sc3c2CCC3)cc1,-34%,?,-11,15µM*,9%,?
Cc1cc(C)c2nc(NC(=O)c3ccc(S(=O)(=O)N4CCCC4)cc3)sc2c1,1%,7%,.,-23%,0%,-20%
Cc1ccccc1-c1nnc(SCc2ccccc2)o1,3%,-20%,11,-17%,.,-7%
O=C(CCC1CCCC1)N1CCc2c([nH]c3ccccc23)C1c1ccc(F)cc1 (stereo not given),-32%,?,.,?,0%,?
CS(=O)(=O)c1ccccc1C(=O)N(CCc1ccccc1)Cc1ccccc1,-17%,-1%,0,-29%,0%,-19%
Cc1cc(N2CCCCC2)nc2ccc(NC(=O)c3cccc(F)c3)cc12,-45%,?,.,7.3µM*,6%,7.3µM*
CC(C)(C)c1ccc(/C=C/C(=O)Nc2ccncc2)cc1,-30%,?,?,7.3µM*,8%,10µM*
O=C(COC(=O)c1ccc(Br)c(S(=O)(=O)N2CCOCC2)c1)NC1CC1,5%,0%,-10,0%,0%,3%
CCc1cc(C(=O)N/N=C/c2ccc(O)cc2O)c2ccccc2n1,-7%,-18%,131,?,3%,8.2µM*
CC1=CN2C(=N)/C(=C/c3ccco3)C(=O)N=C2S1,-70%,-25%,-4,-16%,0%,-11%

# Bioassay records as filed in PubChem BioAssay.
